# Source: PubChem
# NIH3T3 tox: Cytotoxic Profiling in NIH 3T3 Cell Line of Diverse Libraries Using Quantitative High-Throughput Screening | NIH 3T3 viability, CellTiter-Glo ATP luminescence, 48-72 h | Potency, µM (series often up to 96.7 µM), most hits filed as inhibitors | 4.3% of 94,000 active | AID 1345082, 2018; further: nearly all actives have a fitted effect of over 55% in size
#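 Luminescent ATP readout (CellTiter-Glo, 10 min RT) after 48 or 72 hr compound exposure of NIH 3T3 cells seeded at 400 cells/well in 1536-well format; quantitative HTS.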
# NPR1 antag: Natriuretic polypeptide receptor (hNpr1) antagonism - Primary qHTS. Atrial natriuretic peptide receptor 1 (Homo sapiens), P16066. HEK293 hNpr1 GloSensor cGMP, ANP-stimulated luminescence. Potency, µM (titrated, usually from 46.3 µM), actives largely listed as inhibitors. 1.6% of 76,000 active. AID 1347048, 2019; calls by dose curve; further: nearly all actives have a fitted effect of over 60% in size
#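 Compound pre-incubated 30 min at room temperature on GloSensor-loaded HEK293 cells stably carrying hNpr1 and the pGS-40F cGMP biosensor. Stimulation uses hNppA at 0.1 nM final; luminescence is taken at baseline and 20 min post-agonist.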
# FLuc inh: Firefly luciferase inhibition profiling of diverse chemical library using quantitative high-throughput screening. Luciferin 4-monooxygenase (Photinus pyralis), P08659. purified P. pyralis luciferase, luminescence, biochemical. Potency, µM (series often up to 115 µM), most hits filed as inhibitors. 2.5% of 76,000 active; further: nearly all actives have a fitted effect of over 65% in size
# Target sequence (P08659 whole entry, looked up): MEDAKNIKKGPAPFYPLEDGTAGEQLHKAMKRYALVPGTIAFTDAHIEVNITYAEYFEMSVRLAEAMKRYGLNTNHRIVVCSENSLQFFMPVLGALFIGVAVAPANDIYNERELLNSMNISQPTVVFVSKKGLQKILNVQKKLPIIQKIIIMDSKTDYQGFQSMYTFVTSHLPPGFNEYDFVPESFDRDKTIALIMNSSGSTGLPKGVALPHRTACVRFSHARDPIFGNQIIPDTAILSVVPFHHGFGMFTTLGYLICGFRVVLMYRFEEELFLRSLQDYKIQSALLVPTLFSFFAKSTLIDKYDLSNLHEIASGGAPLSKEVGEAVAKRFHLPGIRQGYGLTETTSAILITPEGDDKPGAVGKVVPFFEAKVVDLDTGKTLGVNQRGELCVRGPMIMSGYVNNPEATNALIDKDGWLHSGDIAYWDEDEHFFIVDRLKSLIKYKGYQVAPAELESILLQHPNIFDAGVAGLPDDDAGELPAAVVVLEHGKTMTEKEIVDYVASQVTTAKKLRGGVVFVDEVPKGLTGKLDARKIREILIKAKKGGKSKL
#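 Purified 10nM P. pyralis luciferase with 10uM D-luciferin and 10uM ATP in 50mM Tris acetate pH 7.5, 10mM Mg acetate, 0.01% Tween-20, 0.05% BSA. qHTS titration; luminescence read by CCD imager.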
# HEK293 tox: Cytotoxic Profiling in HEK 293 Cell Line of Diverse Libraries Using Quantitative High-Throughput Screening | HEK 293 viability, ATP luminescence (CellTiter-Glo), 48-72 h | Potency, µM (highest dose often 115 µM), actives largely listed as inhibitors | 6.6% of 94,000 active; further: nearly all actives have a fitted effect of over 60% in size
#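 250 HEK 293 cells/well; compound by pintool; incubated 48 or 72 hr at 37 degree Celsius; CellTiter-Glo added, 10 min RT, luminescence imaged.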
# GPT2 inh: Primary qHTS assay for inhibitors of Glutamate pyruvate transaminase 2 (GPT2) | Alanine aminotransferase 2 (Homo sapiens), Q8TD30 | 0.25% of 100,000 active | Potency, µM (series often up to 57.7 µM), actives largely listed as inhibitors | AID 1671188, 2021 | Recombinant GPT2, coupled pyruvate oxidase/HRP Amplex Red fluorescence; further: nearly all actives have a fitted effect of over 60% in size
#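 Fluorescence of coupled pyruvate oxidase/HRP/Amplex Red system (50uM Amplex, 30 min, dark) reports pyruvate formed by GPT2. Enzyme reaction: 10ng/uL GPT2, 2mM L-alanine, 250uM a-KG, 30 min room temperature, pH 7.5; 50uM AOA control.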
# Numbers stand for hits; n = inactive; u = inconclusive; x = no result given; ! = not confirmed by another sample. A selection: hits, their analogues and other compounds. The true share with any hit is near 10%. Unless noted, the call rests on the fitted dose curve; in most records, active means well fitted curve in the direction sought with a large enough effect; inconclusive means small, poorly fitted or top-dose-only effect, or another doubt; inactive means no such curve, though single readings can be large; an effect the other way counts as inactive or inconclusive.
SMILES,NIH3T3 tox,NPR1 antag,FLuc inh,HEK293 tox,GPT2 inh
CC(C)c1ccc(CNC(=O)c2cc3n(n2)CC(c2ccc4c(c2)OCO4)OC3)cc1 (centres undefined),u,n,n,39.8µM,n
C[C@@H]1CN(C(=O)Cc2cccnc2)C[C@H]1c1nc(-c2ccncc2)no1,n,n,n,n,n
Cc1nc(C)c(C(=O)N2CC(Oc3ccccc3-c3nc(C4CC4)no3)C2)s1,u,n,n,89µM,n
COc1cccc(CN2Cc3nc(-c4cn[nH]c4)ccc3OCC2=O)c1,35µM,n,n,u,n
O=C1NCCCCCCN(Cc2ccncc2)[C@@H]2CN(Cc3ccncc3)CC[C@@H]12,n,n,n,n,n
O=C1N(c2ccccc2)CC12CCN(S(=O)(=O)Cc1ccccc1)CC2,u,x,x,u,n
O=C(c1nccc2ccccc12)N1CCc2c(nc(-c3ccccc3)[nH]c2=O)C1,u,n,n,25.1µM,n
CC1(COc2cccnc2)COc2ccc(C(=O)NCCc3ccccc3)cc2N1 (centres undefined),u,8.91µM,u,u,n
COc1ccc(CNC(=O)c2ccc(-c3ccc(N4CCSCC4)nc3)cc2)cc1,n,n,n,n,n
O=C(C1CCCN1C(=O)c1ccc(Cl)nc1)N1CCC(N2Cc3ccccc3C2=O)CC1 (centres undefined),n,x,x,n,n
Cc1ccc([S+](=O)([O-])NC[C@@H]2CC[C@H]3C[C@@H]2C3(C)C)cc1,u,u,n,u,n
CC1(C)CC[C@]2(C(=O)O[C@@H]3O[C@H](CO[C@@H]4O[C@H](CO)[C@@H](O)[C@H](O)[C@H]4O)[C@@H](O)[C@H](O[C@@H]4O[C@H](CO)[C@@H](O)[C@H](O)[C@H]4O)[C@H]3O)CC[C@]3(C)C(=CCC4[C@@]5(C)CC[C@H](O[C@@H]6OC[C@@H](O)[C@H](O)[C@H]6O)[C@@](C)(C(=O)O)C5CC[C@]43C)[C@@H]2C1 (some centres undefined),x,x,x,x,n
Cc1ccc(N2CCC(N[C@@H]3CC[C@@H](N)C3)CC2)cc1Cl,10µM,n,n,7.9µM,n
COc1ccc(NC(=O)[C@@H]2C[C@@H](c3ccc(F)cc3)N(Cc3ccccc3)C2)cc1,n,n,n,u,n
CN1C[C@@H](NC(=O)CC(C)(C)CC(=O)O)C[C@H]1c1nc(-c2ccc3ccccc3c2)no1,n,n,u,n,n
Cc1nn(-c2ccc(C(F)(F)F)cc2)c(C)c1[C@@H]1C=C[C@@H](NC(=O)CSCC(=O)O)C1,n,n,n,u,n
Cn1cnc2ccc(-c3ccncc3)nc2c1=O,79.4µM,n,n,u,n
Cc1ccc(CN2Cc3[nH]cnc3C[C@H]2C(=O)N2CCC(Cc3ccccc3)CC2)cc1,71µM,n,n,u,n
CC1(C)[C@H](Cc2cc(COc3ccccc3)on2)C[C@@H]1NC(=O)Cc1ccccc1,56µM,u,n,56µM,n
COc1ccc(-c2noc(Nc3cc(C)ccc3OC)n2)cc1,u,n,18µM,u,n
O=C(NC1CC1)c1nc(-c2ccccc2)c2ccccn12,u,n,n,63µM,n
O=C(c1ccc(N2CC3CC(C2)[C@H]2CCCC(=O)N2C3)nc1)N1CCC(Cc2ccccc2)CC1 (some centres undefined),u,n,n,u,n
COc1ccccc1-c1cccc(CN2CCC(NC(=O)Nc3ccc(C)c(F)c3)CC2)c1,20µM,x,x,10µM,n
Cc1ccccc1CC(=O)N1CCCC(c2noc(COc3ccccc3)n2)C1 (centres undefined),u,n,n,45µM,n
CCC1=C(C(=O)OC)C(c2cccc(C)c2)N2C(CC(=O)Nc3ccc(OC)cc3)=CSC2=N1 (centres undefined),u,n,n,40µM,n
SMILES,NIH3T3 tox,NPR1 antag,FLuc inh,HEK293 tox,GPT2 inh
COC(=O)c1ccc2nc(C[C@@H]3C[C@@H](C(C)C)[C@H](CNC(=O)C4CCCCC4)C=C3C)[nH]c2c1,u,n,n,u,n
COc1cccc(C(=O)NCCNC(=O)c2cccc(-c3cc(F)ccc3OC)c2)c1,45µM,x,x,u,n
COC(=O)c1ccc2nc(C[C@@H]3C[C@@H](C(C)C)[C@H](CNC(=O)c4ccccc4)C=C3C)[nH]c2c1,u,n,n,u,n
COCCNC(=O)c1cn2cc(-c3ccc(C)cc3)sc2n1,u,x,x,100µM,n
COc1ccc(-c2nc(C)nc3c2CN(C(=O)c2ccccc2C)CC3)cc1,u,x,x,n,n
C[C@@H]1O[C@@H](O[C@H]2[C@H](OC(=O)[C@]34CCC(C)(C)C[C@H]3C3=CCC5[C@@]6(C)C[C@@H](O)[C@@H](O)[C@@](C)(CO)C6[C@H](O)C[C@@]5(C)[C@]3(C)CC4)OC[C@H](O)[C@@H]2O)[C@H](O)[C@H](O)[C@H]1O[C@@H]1OC[C@@H](O)[C@H](O[C@H]2O[C@H](C)[C@@H](O)[C@H](O)[C@@H]2O)[C@H]1O (some centres undefined),x,x,x,x,n
COC1=C(OC)C(=O)c2ccccc2C1=O,x,x,x,x,2.82µM
O=C(N1CCOc2ccc(CN3CCc4ccccc4C3)cc2C1)C1(c2ccccc2)CC1,u,u,n,45µM,n
CC(C)C[C@@H]1N[C@H](C(=O)N2CCOCC2)Cc2cn(Cc3ccncc3)c3cccc1c23,u,n,n,u,n
Cc1ccsc1CN1CCC2(CCC2N2CCOCC2)CC1 (centres undefined),n,x,x,n,n
O=C(CC1CCCCC1)NC(Cc1ccccc1)C(=O)N1CCN(c2ccccn2)CC1 (centres undefined),u,n,n,u,u
COc1cccc(-c2ccc(CN3CCCC(NC(=O)c4ccc(F)cc4)C3)cc2)c1 (centres undefined),31.6µM,x,x,11.2µM,n
CCCCCC(=O)N1CCC2(CC1)[C@H](C(=O)OCC)[C@@H](O)C(=O)N2Cc1ccccc1,u,x,x,n,x
CC(=O)Nc1ccc(CN2CCC3(CC2)CC(c2cccc(C(F)(F)F)c2)=NO3)cc1,35µM,n,n,40µM,n
COC(=O)N1CCC2(C1)C(=O)N(CCc1ccccc1)c1ccccc12 (centres undefined),u,n,n,63µM!,n
CC(C)c1ccc(CNC(=O)[C@H]2CCC[C@H]2NC(=O)c2ccncc2)cc1,n,n,n,n,n
COCCC(=O)N1CCCC(n2c(C)cnc2C2CC2)C1 (centres undefined),n,x,x,n,n
CN(C)c1ccc(CN2CCNc3cc(Nc4cccnc4)ncc3C2)cc1,u,n,63.1µM,u,n
Cc1ccc(NC(=O)N2Cc3[nH]cnc3C[C@H]2c2nc(-c3ccc(C)cc3)no2)cc1,100µM,n,31.6µM,u,n
COCc1ccc2c(c1)c(OC(C)(C)C(=O)N1CCN(C)CC1)nn2Cc1ccccc1,u,n,n,u,n
CC1(C(=O)NCc2ccco2)CN(Cc2ccccc2)Cc2ccc(N3CCOCC3)nc21 (centres undefined),u,n,n,u,n
O=C(Nc1cccc(C(F)(F)F)c1)c1cnc2c(c1)N(Cc1ccccc1)CCC2,32µM,n,n,63µM,n
O=C(NCc1ccccc1)c1ccccc1OC1CN(Cc2cccc(F)c2F)C1,20µM,x,x,u,n
Cc1nn2c(c1-c1ccccc1Oc1ccccc1)N(C(=O)c1ccc(F)cc1)CCC2,u,n,n,u,n
O=C(NCCN1CCOCC1)C1CCc2nnc(-c3ccc(F)cc3)n21 (centres undefined),n,x,x,n,n
O=C(NC1CCCC1)C1CCCN(Cc2cccc(-c3cccs3)c2)C1 (centres undefined),u,x,x,45µM,n
